Screening data as filed in PubChem BioAssay.
Most compounds without a hit are left out; they make up all but 0.37% or so of the library.
Rac1 wt modul – alters GTP binding to wildtype human Rac1 | P63000 | GST-Rac1 beads, fluorescent GTP binding, flow cytometry; actives lie on both sides; 0 = cold GTP competed, 100 = untreated | 190,000 tested, 0.27% active | GTP binding activity (% of control), % at 10 µM | AID 757;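 active means GTP binding activity at least 20 points away from the 100% control level, either lower or higher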
Rab7 wt modul – dog Rab7 wildtype GTP binding, inhibitors and activators; GST-Rab7 beads, fluorescent GTP binding, flow cytometry; actives lie on both sides; untreated = 100%, excess cold GTP = 0%; GTP binding activity (percent of control), % at 10 µM; 190,000 tested, 0.055% active; AID 758;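 active means fluorescent GTP binding to Rab7 beads changed by at least 20 points from the 100% baseline, either direction, mostly lower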;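 further: median green fluorescence of bound Bodipy-FL-GTP per Rab7 bead population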
Cdc42 wt – human Cdc42 wildtype GTP binding change, either direction | P60953 | GST-Cdc42 beads, Bodipy-GTP binding, flow cytometry; actives lie on both sides | percent activity (GTP binding), % at 10 µM | 190,000 tested, 0.2% active;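 active means percent activity GTP binding at least 20 points away from the 100% baseline, either down as inhibitor or up as activator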;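 further: median bead fluorescence of bound Bodipy-FL-GTP at 100 nM; 0% = excess unlabeled GTP control and 100% = no compound control; below 100% means less GTP binding so inhibitor and above means activator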
Target sequence (P60953 whole entry, looked up): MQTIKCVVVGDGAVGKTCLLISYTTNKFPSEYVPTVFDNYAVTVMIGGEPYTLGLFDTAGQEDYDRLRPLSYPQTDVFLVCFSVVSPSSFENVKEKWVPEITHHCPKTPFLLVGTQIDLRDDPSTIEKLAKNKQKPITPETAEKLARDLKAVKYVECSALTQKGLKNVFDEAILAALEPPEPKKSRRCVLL
HRas wt GTP – human HRas wildtype GTP binding, change in either direction; 190,000 tested, 0.14% active; GST-Ras wt beads, Bodipy-FL-GTP binding, flow cytometry; actives lie on both sides; GTP binding activity, % at 10 µM; P01112;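 active means GTP binding activity at least 20% away from the 100% baseline, either lowered as inhibitor or raised as activator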;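 further: 0% = unlabeled GTP competition control and 100% = no-compound control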
Target sequence (P01112 whole entry, looked up): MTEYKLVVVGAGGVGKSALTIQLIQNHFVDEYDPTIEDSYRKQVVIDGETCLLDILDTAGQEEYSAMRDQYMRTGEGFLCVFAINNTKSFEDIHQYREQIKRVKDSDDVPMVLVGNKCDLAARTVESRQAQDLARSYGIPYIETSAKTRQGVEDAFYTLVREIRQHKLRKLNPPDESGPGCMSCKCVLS
Rac1 mut GTP – alters GTP binding to activated mutant human Rac1 | P63000 | GST-Rac1 activated beads, fluorescent GTP binding, flow cytometry; actives lie on both sides; 100% means binding = to untreated wells | percent activity (GTP binding), % at 10 µM | 190,000 tested, 0.11% active | AID 764;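 active means GTP binding at least 20 percentage points away from the 100% baseline, in either direction, so actives lie on both sides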
Rab2 wt GTP – changes GTP binding to wildtype dog Rab2A, up or down | P61105 | GTP binding activity, % at 10 µM | GST-Rab2 wt beads, Bodipy-GTP binding, flow cytometry | 190,000 tested, 0.19% active;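 active means GTP binding activity at least 20 points away from 100%, either lowered or raised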;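 further: 0% = beads with excess unlabeled GTP and 100% = no-compound control corrected for plate trend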
Starred values were filed as active, the others as inactive; ? = inconclusive; [ ] = dose if it differs, or a comment.

SMILES	Rac1 wt modul	Rab7 wt modul	Cdc42 wt	HRas wt GTP	Rac1 mut GTP	Rab2 wt GTP
N=c1c(C(=O)NCc2ccco2)cc2c(=O)n3ccccc3nc2n1CCc1ccccc1	72.0*	91.0	80.0	77.0*	87.0	75.0*
CC(C)COc1cccc(C(=O)NC(=S)Nc2cccc(NC(=O)c3ccccc3Cl)c2)c1	104.0	100.0	102.0	98.0	102.0	98.0
CC1CCN(c2ncccc2C(=O)O)CC1	156.0*[activator]	125.0*[activator]	141.0*[activator]	128.0*[activator]	129.0*[activator]	130.0*[activator]
Nc1nc(CN2CCN(c3ccccc3F)CC2)nc(N2CCCc3ccccc32)n1	87.0	88.0	79.0*	87.0	80.0	83.0
CCOCC(=O)Nc1ccccc1C(=O)O	103.0	105.0	98.0	101.0	97.0	100.0
S=C(NCc1ccccc1)N1CCn2cccc2C1c1cccnc1 (stereo unspecified)	97.0	97.0	98.0	98.0	95.0	96.0
Cc1ccc(-n2c(SCC(N)=O)nnc2-c2cccnc2)c(C)c1	107.0	105.0	102.0	101.0	100.0	104.0
CC(C)(C)C(=O)Cn1ncc(Br)c(Br)c1=O	100.0	108.0	97.0	105.0	97.0	101.0
Cc1ccc(C)c(OCCn2cc(C(=O)O)c3ccccc32)c1	170.0*[activator]	136.0*[activator]	140.0*[activator]	129.0*[activator]	136.0*[activator]	138.0*[activator]
CCOc1ccc(S(=O)(=O)Nc2ccc(O)c(Sc3ncn[nH]3)c2)cc1	101.0	99.0	98.0	99.0	97.0	99.0
O=C(O)c1ccc(NC(=S)NC2CCCCC2)cc1	100.0	102.0	100.0	101.0	101.0	100.0
O=Cc1cn(CC(=O)N2CCc3ccccc32)c2ccccc12	100.0	107.0	97.0	100.0	97.0	99.0
CCOC(=O)N1CCN(C(=O)CCl)CC1	100.0	101.0	99.0	98.0	94.0	95.0
COc1cccc(OC)c1-c1nn2c(-c3cc(-c4ccccc4)n[nH]3)nnc2s1	206.0*[activator]	?	179.0*[activator]	162.0*[activator]	?	167.0*[activator]
O=C(O)c1cccnc1SCc1cccc(Cl)c1	129.0*[activator]	124.0*[activator]	131.0*[activator]	125.0*[activator]	127.0*[activator]	132.0*[activator]
CCCc1cc(N2CCN(C(=O)c3ccco3)CC2)n2c(nc3ccccc32)c1C#N	84.0	84.0	87.0	81.0	85.0	79.0*
O=C(Nc1nnc(-c2ccc3c(c2)OCCO3)o1)c1ccc(Cc2ccccc2)cc1	92.0	86.0	80.0	85.0	79.0*	81.0
COc1c(C)cccc1C(=O)NC(=S)Nc1ccc2c(c1)Cc1ccccc1-2	77.0*	83.0	77.0*	83.0	74.0*	75.0*
COc1ccc(S(=O)(=O)Cc2ccc(C(=O)N3CCN(c4cc(Cl)ccc4C)CC3)o2)cc1	76.0*	77.0*	74.0*	80.0	76.0*	72.0*
C(=N\N(Cc1ccccc1)c1ccccc1)/c1cccnc1	101.0	100.0	100.0	99.0	99.0	98.0
Cc1nc2ncccn2c1-c1csc(Nc2ccc(N(C)C)cc2)n1	90.0	107.0	92.0	92.0	92.0	93.0
CCNC(=O)c1cc2c(=O)n3cccc(C)c3nc2n(CCc2ccccc2)c1=N	81.0	87.0	71.0*	71.0*	82.0	72.0*
COc1ccc(NC(=O)CSc2ccc3nnc(-c4cccnc4)n3n2)c(OC)c1	79.0*	93.0	80.0	84.0	89.0	83.0
O=C(Nc1cc(S(=O)(=O)Nc2ccccc2Cl)ccc1O)c1sc2cc(Cl)ccc2c1Cl	83.0	94.0	80.0	87.0	78.0*	85.0
O=C(O)Cc1coc2cc3c(cc12)CCC3	88.0	79.0*	91.0	88.0	87.0	89.0
SMILES	Rac1 wt modul	Rab7 wt modul	Cdc42 wt	HRas wt GTP	Rac1 mut GTP	Rab2 wt GTP
O=C(Nc1ccc2nc(-c3cccs3)[nH]c2c1)c1cccs1	76.0*	94.0	75.0*	75.0*	86.0	77.0*
Cc1cccc(-n2nc(CC#N)c(C#N)c2N)c1	82.0	90.0	82.0	82.0	91.0	78.0*
Cc1ccc(OCCn2cnc3cc([N+](=O)[O-])ccc3c2=O)cc1	90.0	100.0	79.0*	82.0	87.0	79.0*
CCCN(CCC)C1=CC(=[N+]2CCCC2)CC(C)(C)C1	106.0	99.0	105.0	102.0	101.0	103.0
Nc1nc2c(c(=O)[nH]1)C(c1cccc3ccccc13)C1=C(N2)c2ccccc2C1=O (stereo unspecified)	74.0*	91.0	79.0*	83.0	87.0	79.0*
COc1ccc2nc(/C(C#N)=C\c3ccc(C(=O)O)cc3)[nH]c2c1	77.0*	96.0	78.0*	86.0	85.0	86.0
COc1cc(/C=C2\SC(c3ccccc3)=NC2=O)cc(Cl)c1O	81.0	88.0	78.0*	81.0	81.0	77.0*
O=C(O)C1=C[C@@H](c2ccccc2)C[C@@H](OCc2ccc(CO)cc2)O1	93.0	101.0	90.0	92.0	92.0	94.0
Cc1cccc(NCC(O)Cn2cnc3c2c(=O)n(C)c(=O)n3C)c1 (stereo unspecified)	107.0	106.0	116.0	114.0	104.0	115.0
COC(=O)c1ccc(OCC(O)CN2C(=O)c3ccccc3S2(=O)=O)cc1 (stereo unspecified)	98.0	96.0	96.0	94.0	96.0	96.0
O=C1c2ccccc2-c2onc3ccc(Oc4ccccc4)c1c23	79.0*	88.0	78.0*	81.0	68.0*	79.0*
CCOC(=O)c1sc(NC(=O)CSc2nnc(Cc3ccccc3)o2)c(C#N)c1C	81.0	83.0	85.0	83.0	76.0*	78.0*
CS(=O)(=O)Nc1ccc(C2=NN(C(=O)c3ccco3)C(c3ccccc3F)C2)cc1 (stereo unspecified)	92.0	105.0	92.0	95.0	94.0	95.0
CCn1c2ccccc2c2nc3ccccc3nc21	101.0	102.0	98.0	101.0	98.0	100.0
CO/N=C/NC(=O)NOCc1ncc(C(F)(F)F)cc1Cl	123.0*[activator]	104.0	118.0	113.0	104.0	115.0
CCOc1ccc2c(c1)c(N=Nc1cccc(C(=O)O)c1)c(O)n2C	93.0	98.0	99.0	96.0	95.0	95.0
CCc1ccc(OCCOCC(O)CNC2CCCC2)cc1 (stereo unspecified)	99.0	104.0	97.0	98.0	95.0	100.0
CCOC(=O)c1cc([N+](=O)[O-])c([N+](=O)[O-])cc1NC(C)=O	96.0	91.0	78.0*	93.0	80.0	91.0
